An excerpt weighted towards active compounds, which were near 3.3% of everything screened.
Sm TGR block = inhibitors of Schistosoma mansoni thioredoxin glutathione reductase; Q962Y6; purified TGR, DTNB reduction, TNB absorbance 405 nm; Potency, µM (highest dose often 114 µM), for the others: at the highest dose activity change, negative = inhibition, hits mostly inhibitors; actives 3% (n = 360,000); note: nearly all actives have a fitted effect of over 60% in size
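Kinetic colorimetric format: TGR-catalysed, NADPH-driven DTNB reduction monitored via TNB absorbance. Enzyme dispensed at 20 nM; compound exposure 15 min at room temperature before reaction start.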
AmpC detergent = inhibitors of E. coli AmpC beta-lactamase with detergent; AmpC hydrolysis of nitrocefin, absorbance 480 nm, 0.01% Triton; AID 485294; actives 0.041% (n = 370,000); Potency, µM (highest dose often 114 µM), for the others: top-dose activity change, negative = inhibition, most hits filed as inhibitors; P00811;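 note: 0% = no-compound wells and -100% = no-enzyme wells; nearly all actives have a fitted effect of over 25% in size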
Target sequence (P00811 whole entry, looked up): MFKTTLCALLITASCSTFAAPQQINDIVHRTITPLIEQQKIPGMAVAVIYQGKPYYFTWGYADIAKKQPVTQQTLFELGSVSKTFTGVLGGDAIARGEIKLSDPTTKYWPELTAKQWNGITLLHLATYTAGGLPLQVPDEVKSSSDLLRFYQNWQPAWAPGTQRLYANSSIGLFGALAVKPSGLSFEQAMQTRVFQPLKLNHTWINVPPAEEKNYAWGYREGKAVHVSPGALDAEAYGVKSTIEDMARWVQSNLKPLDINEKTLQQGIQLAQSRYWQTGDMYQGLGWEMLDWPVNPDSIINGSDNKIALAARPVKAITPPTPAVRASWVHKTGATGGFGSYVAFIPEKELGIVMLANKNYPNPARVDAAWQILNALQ
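20 mM phosphate pH 7.0 + 0.01% (detergent screen) or 0.0001% Triton X-100; 5.3 nM AmpC reagent; cpd preinc 15 min RT; nitrocefin (800 uM stock) to start; A480 q20 s × 4 min; Activity was normalised to no-enzyme and no-compound control wells.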
AmpC no deterg = inhibitors of E. coli AmpC beta-lactamase without detergent; Potency, µM (top dose mostly 57.1 µM), for inactives: at the highest dose activity change, negative = inhibition, hits mostly inhibitors; actives 0.52% (n = 330,000); AmpC nitrocefin hydrolysis, absorbance 480 nm, 0.0001% Triton; P00811;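 note: plate controls were no compound for no effect and no enzyme for full effect; nearly all actives have a fitted effect of over 20% in size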
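AmpC (5.3 nM in the dispensed reagent) in 20 mM phosphate pH 7.0 with 0.01% (detergent screen) or 0.0001% Triton X-100 was preincubated with compounds for 15 min at room temperature. Nitrocefin was then added from an 800 uM solution, and hydrolysis was followed at 480 nm.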
* hit, by the source's call; ? = inconclusive; nt = not tested or not shown; [ ] = dose if it differs, or a comment. Calls come from the whole dose curve; as a rule, active = well fitted curve in the direction sought with a large enough effect; inconclusive = small, poorly fitted or top-dose-only effect, or another doubt; inactive = no such curve, though single readings can be large; an effect the other way counts as inactive or inconclusive. Unless noted, % is set by controls: 0 for no effect and ±100 for the full control effect; potency is the fitted concentration of half-maximal effect.

SMILES	Sm TGR block	AmpC detergent	AmpC no deterg
COCCCn1c(=O)c2sccc2n2c(CCCC(=O)Nc3cc(C)cc(C)c3)nnc12	0.5%	1.9%	nt
Cc1ccc(-n2c(Cc3cccn3C)nnc2SCC(N)=O)cc1	-10.4%	-10.8%	7.2%
Cc1cccc2c1-c1sc(C(=O)NCCCN3CCN(c4cccc(Cl)c4)CC3)cc1CO2	0.1%	?	nt
Cc1ccc(S(=O)(=O)Nc2cc3c(cc2C)n(C)c(=O)c(=O)n3C)cc1	-1.3%	5.6%	nt
COc1ccc(C(=O)CN2CCN(S(=O)(=O)c3ccc(C(C)C)cc3)CC2)cc1	?	9.8%	nt
Cc1cc(C)n2nc(CNC(=O)c3ccccc3Cl)nc2n1	7.3%	4.4%	nt
C/C(=N\NC(=O)Cc1cccn1C)c1ccco1	39.8µM*	3.0%	1.0%
CCCN(C(=O)c1noc2c1COc1ccc(C)cc1-2)c1ccc(Cl)c(Cl)c1	3.8%	0.1%	nt
COc1ccc(C)cc1NC(=O)NC(C)c1c(-n2cccc2)sc(C)c1C (stereo not drawn)	-3.7%	0.0%	nt
COc1ccc(CN(CCC(c2ccccc2)c2ccco2)C(=O)c2ccco2)cc1 (stereo not drawn)	35.5µM*	?	-39.4%
O=C(N/N=C/c1ccccn1)c1cccc(NC(=O)c2ccccc2Cl)c1	-1.4%	1.2%	17.8µM*
Cc1ccc(C(=O)NCc2ccco2)cc1	9.1%	-4.8%	-1.1%
Cc1c(Cl)cccc1-n1ncc(C(=O)Nc2ccc(F)cc2F)c1C1CCN(C(=O)OC(C)(C)C)CC1	5.9%	1.2%	nt
COC(=O)C1=C(C)N(Cc2ccc(OC)cc2)C(=O)C1	-6.2%	-1.9%	?
CCCC(=O)OCCNc1cc(SCc2ccco2)c2nonc2c1[N+](=O)[O-]	14.1µM*	3.3%	-15.9%
O=C(C1CCCCC1)N1CCC(c2nc3ccccc3[nH]2)CC1	21.9%	-4.0%	-15.1%
CCn1cc(C(=O)NCCN(CC(C)C)CC(C)C)c(=O)c2cc(S(=O)(=O)N(C)C3CCCCC3)ccc21	0.4%	1.2%	nt
Cn1c(=O)c2[nH]c(N=NNc3ccccc3F)nc2n(C)c1=O	39.8µM*	1.4%	-12.4%
COc1ccc(Cn2c(SCc3ccc(C(=O)NCc4cccs4)cc3)nc3ccncc32)cc1	2.3%	12.9%	nt
O=C(NCc1ccco1)c1ccc2ccccc2c1	-34.7%	-8.3%	-15.1%
CCc1cccc(NC(c2nnc(-c3ccccc3)o2)c2ccc(F)cc2Cl)c1 (stereo not drawn)	5.0%	1.3%	nt
CCc1ccc2oc(-c3cc(NC(=O)C(C)C)cc(C)c3O)nc2c1	-6.7%	-0.2%	nt
O=C1C(=O)c2cccc3cccc1c23	-0.6%	-1.3%	-0.2%
O=C(CSc1nnc(CNC(=O)c2c(F)cccc2Cl)o1)NCc1ccc(F)cc1	-1.8%	2.2%	-14.5%
Cc1ccc(C2C(C(=O)c3cc4ccccc4o3)=C(O)C(=O)N2CCN2CCOCC2)cc1 (stereo not drawn)	31.6µM*	-4.6%	15.4%
SMILES	Sm TGR block	AmpC detergent	AmpC no deterg
COc1ccccc1NC(=O)c1oc2ccccc2c1NC(=O)Cc1cccs1	-0.9%	7.9%	nt
O=C(c1cnc(N2CCCCC2)c2ccccc12)N1CCN(c2ccc(F)cc2)CC1	-3.5%	7.3%	nt
Nc1nc(Sc2c([N+](=O)[O-])cc(C(F)(F)F)cc2[N+](=O)[O-])n[nH]1	7.94µM*	-1.1%	-14.9%
Cc1ccccc1Nc1cc(C(=O)NC2CCC(C)CC2)c2ccccc2n1 (stereo not drawn)	11.3%	-0.3%	nt
COc1ccc(CNCC(O)COCc2cccs2)cc1 (stereo not drawn)	9.2%[11.4 µM]	-14.8%	-7.9%
CCOC(=O)C(NC(=O)CC)(Nc1sc(C)c(CC)c1C#N)C(F)(F)F (stereo not drawn)	50.1µM*	-14.1%	30.2%
COc1ccc(-c2noc(CCC(=O)NCc3ccc(OC)cc3OC)n2)cc1	1.8%	3.5%	nt
Cc1ccc(C(=O)CN2CCN(c3ccccn3)CC2)c(C)c1	14.1µM*	3.7%	0.3%
CN1C(C(=O)NCC2CC2)CC2Cn3c(nc4cc5ccccc5cc43)C21 (stereo not drawn)	-12.8%	-5.1%	20.3%
COC(=O)c1cc(-c2ccc(C)o2)nc2ccccc12	?	-0.4%	-22.0%
O=C(CSc1nnc(-c2ccccc2)n1-c1ccccc1)NCc1ccco1	-0.7%	1.2%	-0.9%
c1ccc2c(N3CCOCC3)c3c(nc2c1)CCC3	1.0%	?	-13.2%
Cc1cc2c(cc1S(=O)(=O)CCC(=O)N1CCCC(C)C1)OCC(=O)N2 (stereo not drawn)	-4.2%	12.7%	nt
O=C(N/N=C/c1cccc2ccccc12)c1cc2ccccc2o1	1.9%	-0.2%	-54.3%
CC(=O)C(Sc1nn(C)c(=S)s1)C(=O)Nc1ccccc1 (stereo not drawn)	25.1µM*	-3.9%	-34.3%
Cc1ccc(C)n1-c1ccc(N2CCOCC2)cc1	24.2%	-7.4%	65.0%
CCOc1ccc(Sc2cc(C(=O)NC(C)c3ccccc3)c3ccccc3n2)cc1 (stereo not drawn)	3.4%	9.3%	nt
Cc1cccc(-c2nc3c(C#N)c[nH]n3c2NC2CCCCC2)c1	-11.0%	12.0%	nt
COc1ccccc1NC(=O)c1sc2nc3c(c(C(F)(F)F)c2c1N)CN(C(C)=O)CC3	4.8%	4.3%	nt
Cc1ccc(CN(Cc2ccco2)C(=O)c2ccco2)cc1	0.0%	0.7%	-7.4%
CC(C)NC(=O)COC(=O)/C=C/c1ccc(F)cc1	4.1%	4.6%	-23.2%
Cc1cc(C(=O)N/N=C/c2ccco2)n[nH]1	14.0%	-1.5%	-5.7%
COc1ccc(N(C)C(=O)CCn2cnc3onc(-c4ccc(F)cc4)c3c2=O)c(OC)c1	-2.4%	20.3%	nt
CCOc1ccc(CNC(=O)c2sc3ncnc(N(C)C4CCCCC4)c3c2C)cc1	6.0%	10.7%	nt
Cc1cc(C(=O)NCc2ccco2)c2ccccc2n1	44.0%	1.2%	-17.8%
SMILES	Sm TGR block	AmpC detergent	AmpC no deterg
CC1=C(c2ccccc2)[N+](=O)C2(CCCC2)N1[O-]	10.8%[11.4 µM]	-8.5%	-18.8%
Cc1cc(=O)[nH]c2nnc(SCc3cccc(C(F)(F)F)c3)n12	-0.5%	0.8%	nt
O=[N+]([O-])c1nn(-c2ccc3c(c2)OCCO3)n(O)c1=Nc1ccc(Cl)cc1	35.5µM*	-8.2%	-27.8%
c1ccc2c(c1)Nc1cc3ccccc3cc1S2	3.1%	4.7%	-23.5%
CN1CCN(C(c2cccnc2)c2ccc3cccnc3c2O)CC1 (stereo not drawn)	0.251µM*	5.9%	6.7%
Cc1oc(S(=O)(=O)N2CCCCC2)cc1NC(=O)Nc1ccc(Cl)cc1	35.5µM*	5.2%	-41.7%
O=C(CSc1n[nH]c(=O)[nH]c1=O)c1ccccc1[N+](=O)[O-]	44.7µM*	1.9%	-6.3%
Cc1ccc(S(=O)(=O)N2CCCC2C(=O)OCc2ccco2)cc1 (stereo not drawn)	4.47µM*	3.2%	0.6%

High-throughput results from PubChem.
